Consider nine compounds from PubChem BioAssay (Tox21).

A short description of experiment [1]: qHTS assay to identify aromatase inhibitors - cell viability counter screen (AID 743084).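 Note: cells stimulated with testosterone during compound exposure; nearly all actives have a fitted effect of over 55% in size.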
Experiment [2] deals with Aryl hydrocarbon receptor (Homo sapiens) (UniProt P35869). Briefly: qHTS assay to identify small molecule that activate the aryl hydrocarbon receptor (AhR) signaling pathway (AID 743085).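 For activation: HG2L7.5c1 human HepG2 liver cells with stably integrated DRE-driven firefly reporter; series mostly up to about 70 µM.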 Note: nearly all actives have a fitted effect of over 15% in size. Note: potency is the fitted concentration of half-maximal effect. Summed up: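 Stably transfected human liver carcinoma cells (HG2L7.5c1; 20 DRE-firefly luciferase) were incubated 5 h, dosed, and kept 24 h at 37C. Agonism was scored from increased luciferase luminescence.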
Aryl hydrocarbon receptor (Homo sapiens), sequence (P35869 whole entry, looked up): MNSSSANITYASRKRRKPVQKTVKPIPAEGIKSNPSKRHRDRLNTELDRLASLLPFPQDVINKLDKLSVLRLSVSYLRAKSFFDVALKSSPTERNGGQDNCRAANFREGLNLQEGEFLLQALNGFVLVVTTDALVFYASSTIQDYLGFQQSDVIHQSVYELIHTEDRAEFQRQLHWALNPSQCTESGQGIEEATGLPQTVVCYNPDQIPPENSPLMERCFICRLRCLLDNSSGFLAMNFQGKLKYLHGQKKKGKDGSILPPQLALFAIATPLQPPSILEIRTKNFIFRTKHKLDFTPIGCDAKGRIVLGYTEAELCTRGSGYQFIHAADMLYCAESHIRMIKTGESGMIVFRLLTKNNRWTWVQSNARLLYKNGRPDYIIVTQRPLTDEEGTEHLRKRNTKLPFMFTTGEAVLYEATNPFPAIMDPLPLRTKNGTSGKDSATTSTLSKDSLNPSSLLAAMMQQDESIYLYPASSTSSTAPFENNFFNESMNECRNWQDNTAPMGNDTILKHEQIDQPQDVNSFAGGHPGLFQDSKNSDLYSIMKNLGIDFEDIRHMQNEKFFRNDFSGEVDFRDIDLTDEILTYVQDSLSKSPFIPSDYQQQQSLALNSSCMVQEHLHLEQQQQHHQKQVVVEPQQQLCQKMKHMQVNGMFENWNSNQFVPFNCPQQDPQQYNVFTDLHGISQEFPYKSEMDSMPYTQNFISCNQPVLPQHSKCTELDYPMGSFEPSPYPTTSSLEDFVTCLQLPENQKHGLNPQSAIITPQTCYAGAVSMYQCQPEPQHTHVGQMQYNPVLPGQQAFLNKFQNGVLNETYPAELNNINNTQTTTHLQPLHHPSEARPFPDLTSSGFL

The nature of experiment [3]: qHTS assay to identify small molecule that activate the aryl hydrocarbon receptor (AhR) signaling pathway - cell viability counter screen (AID 743086). Note: series mostly up to about 70 µM; nearly all actives have a fitted effect of over 45% in size. In short, it runs like this: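 Cytotoxicity counter screen: CellTiter-Fluor signal (30 min, 37 C) in 4000 HepG2 cells/well carrying the DRE-luciferase reporter, following 24 h compound exposure at 37 C.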
A general note: In qHTS, concentration-response curves come from the screen itself.

In experiment [4] the target is Peroxisome proliferator-activated receptor gamma (Homo sapiens) (UniProt P37231). Briefly: qHTS assay to identify small molecule agonists of the peroxisome proliferator-activated receptor gamma (PPARg) signaling pathway (AID 743094; active = well fitted activation curve with a large enough effect in the signal ratio in the repeat runs, not every such curve was filed as active; the % refers to the signal ratio). Summed up:
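Quantitative HTS agonist mode: stable HEK293H line with UAS-beta-lactamase reporter under PPARg control, 17 h compound exposure at 37C, fluorescence after 1 h FRET substrate loading at room temperature.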

Experiment [5] is described as follows: qHTS assay to identify small molecule antagonists of the peroxisome proliferator-activated receptor gamma (PPARg) signaling pathway - cell viability counter screen (AID 743194). Note: nearly all actives have a fitted effect of over 55% in size. The following applies: Potency: co-treated with 50 nM rosiglitazone. Summed up: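 Viability was measured as CellTiter-Glo luminescence in GeneBLAzer PPARg UAS-bla HEK293H cells. These cells had been exposed 17 h at 37 C to compounds together with rosiglitazone at 50 nM final, with the beta-lactamase readout taken in the same wells.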

A short description of experiment [6]: qHTS assay for small molecule agonists of the antioxidant response element (ARE) signaling pathway (AID 743202; active = well fitted activation curve with a large enough effect in the signal ratio in the repeat runs, not every such curve was filed as active; the % refers to the signal ratio; note: potency is the fitted concentration of half-maximal effect). In short, it runs like this:
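Quantitative high-throughput format in HepG2 cells bearing an integrated ARE-beta-lactamase reporter. Compound exposure lasted 16 h at 37 C, and fluorescence was read 2 h after adding LiveBLAzer B/G substrate at room temperature.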

Experiment [7] is described as follows: qHTS assay for small molecule agonists of the antioxidant response element (ARE) signaling pathway - cell viability counter screen (AID 743203; calls by dose curve; note: nearly all actives have a fitted effect of over 55% in size). In short, it runs like this:
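Seeded at 2,000 cells/well, ARE-bla HepG2 cells were incubated 5 hrs before compound addition. After 16 hrs of treatment at 37C with 5% CO2, CellTiter-Glo reagent was added and luminescence read 30 min later.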

The nature of experiment [8]: qHTS assay for small molecule activators of the heat shock response signaling pathway - cell viability counter screen (AID 743209). Note: nearly all actives have a fitted effect of over 50% in size. Summed up:
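First, HSE-bla HeLa cells were seeded at 1500 cells/well and kept overnight at 37 C. Next, compounds were pinned in and incubated 5 h. After the FRET substrate step, CellTiter-Glo was added and luminescence read 30 min later.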

A short description of experiment [9]: qHTS assay for small molecule activators of the heat shock response signaling pathway (AID 743210; active = well fitted activation curve with a large enough effect in the signal ratio in the repeat runs, with a control signal flat, not every such curve was filed as active; the % refers to the signal ratio;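 note: HeLa cells with beta-lactamase reporter driven by heat shock elements; series mostly up to about 63 µM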). In short, it runs like this:
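HeLa HSE-bla cells, overnight plating; cpd in DMSO 5 h, 37 C; LiveBLAzer B/G FRET substrate 2.5 h RT; fluorescence intensity read.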

The nature of experiment [10]: qHTS assay to identify small molecule agonists of the peroxisome proliferator-activated receptor delta (PPARd) signaling pathway - cell viability counter screen (AID 743211). Note: nearly all actives have a fitted effect of over 55% in size. Summed up: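 In the same wells used for beta-lactamase reporter measurement, cytotoxicity is scored by CellTiter-Glo. HEK293H PPARd-bla cells receive compound for 17 h at 37C following a 5 h settling period.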

The target in experiment [11] is Peroxisome proliferator-activated receptor delta (Homo sapiens) (UniProt Q03181). Briefly: qHTS assay to identify small molecule agonists of the peroxisome proliferator-activated receptor delta (PPARd) signaling pathway (AID 743212; calls by dose curve). In short, it runs like this:
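HEK293H PPARd-bla cells; 5 h preincubation 37 C/5% CO2; compound (DMSO) 37 C; LiveBLAzer B/G FRET substrate 2 h RT; fluorescence intensity.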

A short description of experiment [12]: qHTS assay to identify small molecule antagonists of the peroxisome proliferator-activated receptor delta (PPARd) signaling pathway - cell viability counter screen (AID 743213). Note: nearly all actives have a fitted effect of over 50% in size. In short, it runs like this:
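CellTiter-Glo was added to PPARd-bla HEK293H wells following 17 h compound treatment in the presence of 300 nM L165041. Luminescence was recorded after 30 min at room temperature.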

In experiment [13] the target is Peroxisome proliferator-activated receptor delta (Homo sapiens) (UniProt Q03181). Briefly: qHTS assay to identify small molecule antagonists of the peroxisome proliferator-activated receptor delta (PPARd) signaling pathway (AID 743215; active = well fitted inhibition curve with a large enough effect in the signal ratio in the repeat runs, not every such curve was filed as active; the % refers to the signal ratio;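 note: cells stimulated with agonist L165041 at 300 nM final during compound exposure; series mostly up to about 62 µM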). In short, it runs like this: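 Inhibition of L165041-driven (300 nM final) PPARd signaling is scored in HEK293H UAS-bla cells. Exposure lasts 17 h at 37 C; beta-lactamase activity is then read by FRET substrate fluorescence after 2 h at room temperature.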
Peroxisome proliferator-activated receptor delta (Homo sapiens), sequence (Q03181 whole entry, looked up): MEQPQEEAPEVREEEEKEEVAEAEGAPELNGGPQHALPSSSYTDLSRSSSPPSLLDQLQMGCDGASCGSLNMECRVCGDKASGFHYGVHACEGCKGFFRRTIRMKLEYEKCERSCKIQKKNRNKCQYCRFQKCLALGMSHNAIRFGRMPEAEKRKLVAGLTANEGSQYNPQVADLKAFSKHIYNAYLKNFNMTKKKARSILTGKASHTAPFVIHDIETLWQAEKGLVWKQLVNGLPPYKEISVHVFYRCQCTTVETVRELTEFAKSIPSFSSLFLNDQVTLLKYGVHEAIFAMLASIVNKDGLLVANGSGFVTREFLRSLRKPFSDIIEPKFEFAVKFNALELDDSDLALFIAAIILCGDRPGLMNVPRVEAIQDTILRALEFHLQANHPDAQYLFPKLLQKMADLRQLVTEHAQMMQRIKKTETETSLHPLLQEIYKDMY

In experiment [14] the target is Bile acid receptor (Homo sapiens) (UniProt Q96RI1). Description: qHTS assay to identify small molecule antagonists of the farnesoid-X-receptor (FXR) signaling pathway (AID 743217; active = well fitted inhibition curve with a large enough effect in the signal ratio in the repeat runs, not every such curve was filed as active; the % refers to the signal ratio). In short, it runs like this: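 Antagonist mode against 50 uM (final) chenodeoxycholic acid stimulation in FXR-bla HEK 293T cells, 16 h at 37 °C. Inhibition detected as reduced beta-lactamase activity via LiveBLAzer B/G FRET fluorescence after 2 h at room temperature.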
Bile acid receptor (Homo sapiens), sequence (Q96RI1 whole entry, looked up): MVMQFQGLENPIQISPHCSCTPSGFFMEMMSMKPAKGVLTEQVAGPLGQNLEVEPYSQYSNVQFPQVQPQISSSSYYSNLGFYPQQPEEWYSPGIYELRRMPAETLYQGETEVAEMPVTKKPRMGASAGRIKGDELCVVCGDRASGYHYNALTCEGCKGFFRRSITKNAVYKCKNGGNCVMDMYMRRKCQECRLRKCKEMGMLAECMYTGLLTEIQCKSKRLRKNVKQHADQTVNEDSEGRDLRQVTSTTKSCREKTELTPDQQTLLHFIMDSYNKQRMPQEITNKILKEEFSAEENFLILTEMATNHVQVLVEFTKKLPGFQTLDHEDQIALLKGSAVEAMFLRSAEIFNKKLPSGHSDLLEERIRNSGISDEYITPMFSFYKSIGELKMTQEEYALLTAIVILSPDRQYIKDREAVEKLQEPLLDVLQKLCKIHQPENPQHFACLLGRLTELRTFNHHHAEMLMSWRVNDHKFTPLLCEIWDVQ

A short description of experiment [15]: qHTS assay to identify small molecule agonists of the farnesoid-X-receptor (FXR) signaling pathway - cell viability counter screen (AID 743218). Note: nearly all actives have a fitted effect of over 45% in size. Summed up: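 Cytotoxicity counter-screen run in parallel, same wells: FXR-UAS-bla HEK 293T cells dosed 16 h at 37 C, viability read by CellTiter-Glo luminescence after 30 min at room temperature.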
Experiment [16] deals with Bile acid receptor (Homo sapiens) (UniProt Q96RI1). Description: qHTS assay to identify small molecule agonists of the farnesoid-X-receptor (FXR) signaling pathway (AID 743220; active = well fitted activation curve with a large enough effect in the signal ratio in the repeat runs, not every such curve was filed as active; the % refers to the signal ratio). Summed up: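 Beta-lactamase reporter under UAS control in GeneBLAzer FXR HEK 293T cells (5000/well) measured with LiveBLAzer FRET substrate after 2 h at room temperature. Compound exposure lasted 16 h at 37C.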

Experiment [17] in a line: qHTS assay to identify small molecule antagonists of the farnesoid-X-receptor (FXR) signaling pathway - cell viability counter screen (AID 743221; active = well fitted cell-killing curve with a large enough effect in the repeat runs, not every such curve was filed as active; note: nearly all actives have a fitted effect of over 50% in size). In short, it runs like this:
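Here viability was scored by luminescence after CellTiter-Glo addition to wells already read for beta-lactamase. Prior treatment: compound plus CDCA (50 uM final), 16 h, 37 C, HEK 293T FXR-bla cells.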

Experiment [18] has as its target Vitamin D3 receptor (Homo sapiens) (UniProt P11473). Briefly: qHTS assay to identify small molecule agonists of the vitamin D receptor (VDR) signaling pathway (AID 743222; calls by dose curve). Summed up:
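Quantitative HTS agonist-mode screen: compounds in DMSO were pin-transferred onto VDR-bla cells and incubated 16 h at 37C, 5% CO2. Reporter activity was detected with LiveBLAzer B/G FRET substrate after 2 h at room temperature.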

The target of experiment [19] is Peroxisome proliferator-activated receptor gamma (Homo sapiens) (UniProt P37231). Description: qHTS assay to identify small molecule antagonists of the peroxisome proliferator-activated receptor gamma (PPARg) signaling pathway (AID 743191; calls by dose curve; note: series mostly up to about 63 µM; nearly all actives have a fitted effect of over 30% in size). Summed up:
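Beta-lactamase reporter under UAS control in HEK293H PPARg-bla cells; compound treatment 17 h at 37C. Read-out: fluorescence intensity after 1 h room-temperature incubation with LiveBLAzer B/G FRET substrate.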

Experiment [20] concerns the target Vitamin D3 receptor (Homo sapiens) (UniProt P11473). Description: qHTS assay to identify small molecule antagonists of the vitamin D receptor (VDR) signaling pathway (AID 743223; active = well fitted inhibition curve with a large enough effect in the signal ratio in the repeat runs, not every such curve was filed as active; the % refers to the signal ratio). In short, it runs like this: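 Inhibition of agonist-driven VDR signalling is scored in VDR-bla cells: 3 nM final 1alpha,25-dihydroxyvitamin D3 plus compound, 16 h at 37C, then beta-lactamase detection by FRET substrate fluorescence after 2 h.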

Records with an inconclusive call do not appear. Calls of active or inactive are those of the source. Unless noted, calls come from the whole dose curve; as a rule, active = well fitted curve in the direction sought with a large enough effect in the repeat runs; inconclusive = weak or mixed curves; inactive = no such curve, though single readings can be large; an effect the other way counts as inactive or inconclusive.

Vitamin D3 receptor (Homo sapiens), sequence (P11473 whole entry, looked up): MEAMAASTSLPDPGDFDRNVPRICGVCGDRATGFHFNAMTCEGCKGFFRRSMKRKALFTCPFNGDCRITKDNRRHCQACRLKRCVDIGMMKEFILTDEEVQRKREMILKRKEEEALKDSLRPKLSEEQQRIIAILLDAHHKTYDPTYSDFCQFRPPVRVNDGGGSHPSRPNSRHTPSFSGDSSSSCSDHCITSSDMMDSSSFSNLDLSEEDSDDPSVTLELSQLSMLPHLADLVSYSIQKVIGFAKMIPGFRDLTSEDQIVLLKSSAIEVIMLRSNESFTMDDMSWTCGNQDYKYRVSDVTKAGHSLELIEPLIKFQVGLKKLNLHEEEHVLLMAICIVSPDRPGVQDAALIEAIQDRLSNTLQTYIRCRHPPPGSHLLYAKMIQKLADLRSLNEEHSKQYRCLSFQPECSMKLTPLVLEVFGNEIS
Peroxisome proliferator-activated receptor gamma (Homo sapiens), sequence (P37231 whole entry, looked up): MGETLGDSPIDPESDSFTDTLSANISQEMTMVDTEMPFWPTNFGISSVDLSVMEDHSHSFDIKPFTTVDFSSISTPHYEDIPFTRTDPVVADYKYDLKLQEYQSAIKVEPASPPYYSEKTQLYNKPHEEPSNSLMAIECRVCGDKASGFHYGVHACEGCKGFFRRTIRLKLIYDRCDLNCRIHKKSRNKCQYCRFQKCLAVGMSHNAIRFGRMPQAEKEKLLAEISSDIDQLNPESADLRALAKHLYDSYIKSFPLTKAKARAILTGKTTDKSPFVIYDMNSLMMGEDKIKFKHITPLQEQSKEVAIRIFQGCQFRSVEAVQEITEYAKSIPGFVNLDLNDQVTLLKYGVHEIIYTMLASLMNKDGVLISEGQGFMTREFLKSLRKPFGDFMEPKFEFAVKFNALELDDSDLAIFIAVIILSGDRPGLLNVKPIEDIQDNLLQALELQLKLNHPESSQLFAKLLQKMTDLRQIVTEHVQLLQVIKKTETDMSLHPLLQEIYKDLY

As for `NNCc1ccccc1`, the Potency result in [1], in [3], in experiment [5], in experiment [7], in experiment [8] and in [9] was “inactive” in each case. The Potency result in experiment [10], in experiment [12], in [13], in experiment [15] and in experiment [17] was “inactive” each time. For the same compound, the Potency in experiment [2] was 55.5 µM (active); in experiment [6], 5.55 µM (active). Besides, the outcome in experiment [4], in experiment [11], in experiment [14] and in experiment [16] was inactive.

Regarding `CN(C)CCc1c[nH]c2cccc(OP(=O)(O)O)c12`, the Potency result in experiment [1], in experiment [2], in experiment [3], in experiment [5], in [6] and in experiment [7] was “inactive” in each case. For the same compound, the Potency entry in experiment [8], in experiment [9], in experiment [10], in [12], in experiment [13] and in experiment [15] was “inactive” throughout. Further, in experiment [17], the Potency entry was “inactive”. For the same compound, the compound was called inactive in [4], in experiment [11], in experiment [14] and in experiment [16].

Regarding `CCCCCCC1CCOC1=O` (centres undefined), the Potency entry in [1], in [2], in [3], in [5], in experiment [6] and in experiment [7] was “inactive” throughout. Moreover, the Potency result in experiment [8], in experiment [9], in experiment [10], in experiment [12], in [15] and in experiment [17] was “inactive” in each case. Further, the result in experiment [4] and in [18] was inactive.

For the compound `COc1ccc2c(C(=O)c3ccc(Cl)cc3)c(C)n(CC(=O)O)c2c1`, the Potency result in experiment [1], in experiment [3], in experiment [19], in [6], in experiment [7] and in experiment [8] was “inactive” throughout. The Potency entry in [9], in [12], in [13] and in experiment [17] was “inactive” throughout. Also, the Potency in experiment [2] was 33.5 µM (active). Besides, the call in experiment [4], in experiment [14] and in [16] was inactive.

For the compound `C/C=C/CC#N`, the Potency entry in [1], in [2], in [3], in [5], in experiment [6] and in experiment [7] was “inactive” each time. Besides, the Potency entry in [8], in [9], in experiment [10], in experiment [12], in [15] and in experiment [17] was “inactive” each time. The compound was called inactive in [4], in experiment [11] and in experiment [16].

As to `CC(C)(N)Cc1ccc(Cl)cc1`, the Potency entry in experiment [1], in [2], in [3], in [19], in [5] and in experiment [7] was “inactive” in each case. In addition, the Potency result in experiment [8], in experiment [9], in experiment [10], in experiment [13], in experiment [15] and in experiment [17] was “inactive” each time. In addition, the compound was called inactive in experiment [4], in experiment [11] and in [18].

As for `O=P(O)(O)CN(CP(=O)(O)O)CP(=O)(O)O`, the Potency entry in experiment [1], in [2], in experiment [3], in experiment [5], in experiment [6] and in experiment [7] was “inactive” in each case. The Potency result in [8], in experiment [9], in experiment [10], in experiment [12], in [13] and in experiment [15] was “inactive” in each case. For the same compound, the compound was called inactive in experiment [4], in experiment [18] and in experiment [20].

`O=C(O)CBr`: the Potency result in experiment [1], in experiment [2], in [3], in experiment [5], in [6] and in [7] was “inactive” each time. Further, the Potency result in experiment [8], in experiment [9], in experiment [10], in experiment [12], in experiment [13] and in [15] was “inactive” each time. For the same compound, the outcome in experiment [4], in [11], in [18] and in [20] was inactive.

Turning to `C=C1CC[C@@]2(O)[C@H]3Cc4ccc(O)c5c4[C@@]2(CCN3CC2CC2)[C@H]1O5`, the Potency entry in experiment [1], in [2], in experiment [3], in experiment [5], in experiment [6] and in [7] was “inactive” in each case. Further, the Potency entry in experiment [8], in [9], in experiment [10], in [12], in experiment [13] and in experiment [15] was “inactive” in each case. Besides, the compound was classed as inactive in experiment [4], in experiment [11], in [18] and in [20].
